{"source": "PubChem BioAssay (EPA / NIEHS)", "key": {"[1]": {"assay": "CCTE_Mundy_HCI_iCellGluta_NOG_NeuronCount: CCTE's Neurite Outgrowth Assay in iCellGluta cells for Neuron Count, Mundy Lab (AID 2284340);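 also: cells fixed about 48 h after compound addition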", "method_in_brief": "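Neuron count read by automated high-content imaging of Hoechst 33342 and betaIII-tubulin/Alexa Fluor-488 labelling in human iPSC glutamatergic neurons. Activity fitted relative to DMSO.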"}, "[2]": {"assay": "CCTE_Mundy_HCI_iCellGluta_NOG_NeuriteCount: CCTE's Neurite Outgrowth Assay in iCellGluta cells for Neurite Count, Mundy Lab (AID 2284342);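 also: chemical exposure about 48 hours starting 2 hours after plating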"}, "[3]": {"assay": "CCTE_Padilla_ZF_Score.Craniofacial: CCTE's 144 Hour Post-fertilization zebrafish Assay Score for Craniofacial Malformation, Padilla Lab (AID 2284405; active = hit-call score of the fitted dose curve at least 0.9, where 1 is the maximum; inactive = score below 0.9)", "method_in_brief": "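Craniofacial defects were scored at 6 dpf by two blinded observers using stereomicroscopy. Exposure of wild-type embryos began at 6–8 hpf in sealed wells of 10% Hanks' solution at 26C, with chemical removed by rinsing at 5 dpf.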"}, "[4]": {"assay": "CCTE_Padilla_ZF_Score.Edema: CCTE's 144 Hour Post-fertilization zebrafish Assay Score for Edema Malformation, Padilla Lab (AID 2284406; active = hit-call score of the fitted dose curve at least 0.9, where 1 is the maximum; inactive = score below 0.9)", "method_in_brief": "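Edema scored at 6 dpf by two blinded observers under a stereo microscope, in single outbred wild-type larvae exposed from 6-8 hpf in sealed wells (Hanks', 26C, 14:10 h light) and chemical-free after a 5 dpf rinse.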"}, "SERPINA7 (gene 6906)": {"tested_on": "SERPINA7 (gene 6906)", "assay": "CCTE_GLTED_hTBG: CCTE's human Thyroxine-binding Globulin (TBG) Inhibition Assay, Great Lakes Toxicology and Ecology Division (GLTED) Lab (AID 2284343);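 also: active chemicals lower fluorescence versus DMSO baseline by displacing probe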", "method_in_brief": "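Human thyroxine-binding globulin was exposed to each chemical for 2 hours, during which the ANSA probe could be displaced. Fluorescence was then measured at 380/475 nm, and loss of signal was analysed relative to DMSO.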"}, "[5]": {"assay": "VALA_MIGHUV1_ScratchOnly_WoundArea: VALA Sciences human Umbilical Vein Endothelial Cell Migration (MIGHUV) Assay, Area of Scratch Wound Inhibited Recovery (AID 2284336)", "method_in_brief": "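Wound area remaining after 24 h recovery imaged by Hoechst nuclear fluorescence in scratched HUVEC cultures, chemicals added within 30 min of scratching across a 6-point series. Gain of signal fitted against 0.1% DMSO; cytochalasin D positive control.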"}, "[6]": {"assay": "VALA_TUBHUV_Agonist_TubuleLength: VALA Sciences human Umbilical Vein Endothelial Tubule Formation (TUBHUV) Agonism Assay (AID 2284337)", "method_in_brief": "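Tubule length quantified by CD31 immunofluorescence imaging after fixation. HUVEC-HDF co-cultures (1:3) pre-grown 3 days with 10 ng/ml VEGF, then dosed 3 days in VEGF medium; 0.1 % DMSO vehicle baseline.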"}, "[7]": {"assay": "VALA_TUBIPS_Agonist_CellCount: Viability Assessment in the VALA Sciences human iPS-derived Endothelial Tubule Formation (TUBIPS) Agonism Assay (AID 2284338)"}, "[8]": {"tested_on": "SRY-box transcription factor 17 (SOX17) Protein Expression, Deisenroth Lab, SOX17 (gene 64321)", "assay": "CCTE_Deisenroth_DEVTOX-GLR_legacy_Sox17: (Legacy) CCTE's DevTox GLR-Endo Assay Evaluation of SRY-box transcription factor 17 (SOX17) Protein Expression, Deisenroth Lab (AID 2284341; active = hit-call score of the fitted dose curve at least 0.9, where 1 is the maximum; inactive = score below 0.9)", "conditions": "actives raise or lower the signal", "method_in_brief": "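Percent SOX17-positive cells, scored by high-content imaging as mean intensity exceeding pluripotent-control median by 5x BMAD, divided by cell count. Human RUES2-GLR endoderm differentiation, 48 h, two exposures 24 h apart, 1 nM–200 uM; DMSO-referenced bidirectional fitting.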"}, "[9]": {"tested_on": "SRY-box transcription factor 2 (SOX2) Protein Expression, Deisenroth Lab, SOX2 (gene 6657)", "assay": "CCTE_Deisenroth_DEVTOX-GLR_legacy_Sox2: (Legacy) CCTE's DevTox GLR-Endo Assay Evaluation of SRY-box transcription factor 2 (SOX2) Protein Expression, Deisenroth Lab (AID 2284346; active = hit-call score of the fitted dose curve at least 0.9, where 1 is the maximum; inactive = score below 0.9)", "method_in_brief": "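Percent Sox2-positive cells was scored by high-content imaging of 5 fields per well. Positivity cutoff was 5x BMAD over the directed endoderm control, and the DMSO median was subtracted. Cells were RUES2-GLR, dosed twice at 24-h intervals over 48 h of differentiation (1 nM-200 uM).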"}}, "note": "Values joined by “and” are separate entries in the source; they are usually repeats but may differ in a detail not shown here. Equal entries are not always repeated. Results filed as inconclusive are left out. Active and inactive are the calls of the source. The calls were made as follows, unless noted: active = hit-call score of the fitted dose curve at least 0.9, where 1 is the maximum; inconclusive = response in the unintended direction; inactive = score below 0.9."}
{"smiles": "CS(=O)(=O)c1ccc(C(=O)C2C(=O)CCCC2=O)c(Cl)c1COCC(F)(F)F", "values": [{"measurement": "outcome", "setting": "[1]", "result": "inactive"}, {"measurement": "AC50", "setting": "[2]", "result": "25.3 µM (active)"}]}
{"smiles": "CC(F)(F)CC(F)(F)F", "values": [{"measurement": "outcome", "setting": "[3]", "result": "inactive"}, {"measurement": "outcome", "setting": "[4]", "result": "inactive"}]}
{"smiles": "O=C(O)COc1cc(Cl)c(Cl)cc1Cl", "values": [{"measurement": "AC50", "setting": "SERPINA7 (gene 6906)", "result": "45.6 µM (active)"}]}
{"smiles": "CCOCn1c(-c2ccc(Cl)cc2)c(C#N)c(Br)c1C(F)(F)F", "values": [{"measurement": "AC50", "setting": "[1]", "result": "27.1 µM (active)"}, {"measurement": "AC50", "setting": "[2]", "result": "21.3 µM (active)"}, {"measurement": "AC50", "setting": "SERPINA7 (gene 6906)", "result": "2.12 µM (active)"}]}
{"smiles": "O=S(=O)(F)C(F)(F)C(F)(F)C(F)(F)C(F)(F)F", "values": [{"measurement": "outcome", "setting": "[3]", "result": "inactive"}, {"measurement": "outcome", "setting": "[4]", "result": "inactive"}]}
{"smiles": "Cc1cc(C(F)(C(F)(F)F)C(F)(F)F)ccc1NC(=O)c1cccc(I)c1C(=O)NC(C)(C)CS(C)(=O)=O", "values": [{"measurement": "outcome", "setting": "[1]", "result": "inactive"}, {"measurement": "outcome", "setting": "[2]", "result": "inactive"}]}
{"smiles": "O=C(NC(=O)c1c(F)cccc1F)Nc1cc(Cl)c(OC(F)(F)C(F)C(F)(F)F)cc1Cl", "note": "(stereo unspecified)", "values": [{"measurement": "AC50", "setting": "SERPINA7 (gene 6906)", "result": "19.5 µM (active)"}]}
{"smiles": "Nc1ncn[nH]1", "values": [{"measurement": "outcome", "setting": "[5]", "result": "inactive"}, {"measurement": "outcome", "setting": "[6]", "result": "inactive"}, {"measurement": "outcome", "setting": "[7]", "result": "inactive"}]}
{"smiles": "C=CCOC(F)(C(F)(F)F)C(F)(F)F", "values": [{"measurement": "outcome", "setting": "[3]", "result": "inactive"}, {"measurement": "outcome", "setting": "[4]", "result": "inactive"}]}
{"smiles": "NC(=O)c1ccc(N)nc1", "values": [{"measurement": "AC50", "setting": "[8]", "result": "21 µM (active)"}, {"measurement": "AC50", "setting": "[9]", "result": "52.9 µM (active)"}]}
{"smiles": "CCCSP(=S)(OCC)Oc1ccc(SC)cc1", "note": "(stereo unspecified)", "values": [{"measurement": "AC50", "setting": "SERPINA7 (gene 6906)", "result": "1.52 µM (active)"}]}
{"smiles": "CC1(C)[C@H](C(=O)O[C@H](C#N)c2cccc(Oc3ccccc3)c2)[C@@H]1/C=C(\\Cl)C(F)(F)F", "values": [{"measurement": "outcome", "setting": "[1]", "result": "inactive"}, {"measurement": "outcome", "setting": "[2]", "result": "inactive"}]}
{"smiles": "Oc1c(Br)cc(Br)cc1Br", "values": [{"measurement": "AC50", "setting": "SERPINA7 (gene 6906)", "result": "10.3 µM (active)"}]}
{"smiles": "CCCCCCCCCCCCOS(=O)(=O)O", "values": [{"measurement": "AC50", "setting": "SERPINA7 (gene 6906)", "result": "37.2 µM (active) and 56.4 µM (active)"}]}
{"smiles": "OC(Cc1ccccc1Cl)(Cn1[nH]cnc1=S)C1(Cl)CC1", "note": "(stereo unspecified)", "values": [{"measurement": "AC50", "setting": "[1]", "result": "50 µM (active)"}, {"measurement": "outcome", "setting": "[2]", "result": "inactive"}]}
{"smiles": "Cc1ccccc1OP(=O)(Oc1ccccc1C)Oc1ccccc1C", "values": [{"measurement": "AC50", "setting": "[1]", "result": "13.5 µM (active)"}, {"measurement": "AC50", "setting": "[2]", "result": "12.5 µM (active)"}]}
{"smiles": "O=S1(=O)OC(c2cc(Br)c(O)c(Br)c2)(c2cc(Br)c(O)c(Br)c2)c2ccccc21", "values": [{"measurement": "AC50", "setting": "SERPINA7 (gene 6906)", "result": "7.4 µM (active)"}]}
{"smiles": "COC(F)(C(F)(F)C(F)(F)F)C(F)(C(F)(F)F)C(F)(F)F", "note": "(stereo unspecified)", "values": [{"measurement": "outcome", "setting": "[3]", "result": "inactive"}, {"measurement": "outcome", "setting": "[4]", "result": "inactive"}]}
{"smiles": "Oc1cc(Cl)c(Cl)cc1Cl", "values": [{"measurement": "AC50", "setting": "SERPINA7 (gene 6906)", "result": "40.8 µM (active)"}]}
{"smiles": "CCOP(=S)(OCC)O/N=C(\\C#N)c1ccccc1", "values": [{"measurement": "AC50", "setting": "SERPINA7 (gene 6906)", "result": "20.6 µM (active)"}]}
{"smiles": "CCCCCCCCCCCCc1cccc(S(=O)(=O)O)c1", "values": [{"measurement": "AC50", "setting": "SERPINA7 (gene 6906)", "result": "22.2 µM (active)"}]}
{"smiles": "Nc1ccc(N)cc1", "values": [{"measurement": "AC50", "setting": "SERPINA7 (gene 6906)", "result": "20.3 µM (active)"}]}
